Sampled rows, rich in hits. Any-hit rate of the full collection: about 2.9%.
A3A deaminase – blocks human APOBEC3A ssDNA deamination | AID 493011 | 0.41% of 330,000 active | recombinant A3A, FAM/TAMRA ssDNA deamination fluorescence | inhibition, % at 20 µM;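 active means at least 40% inhibition at 20 µM here, with at most 30% in a related deaminase screen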
Target sequence (P31941 whole entry, looked up): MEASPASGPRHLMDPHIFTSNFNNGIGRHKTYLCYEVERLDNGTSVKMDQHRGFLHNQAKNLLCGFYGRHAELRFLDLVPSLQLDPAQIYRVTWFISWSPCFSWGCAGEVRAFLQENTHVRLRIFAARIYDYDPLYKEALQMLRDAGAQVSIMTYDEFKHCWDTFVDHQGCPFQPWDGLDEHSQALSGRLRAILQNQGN
Cardio protect – myocardial damage modulation in H9c2 cells | H9c2 cardiomyocytes, H2O2 injury protection, ATPLite, 2 h | protection from H2O2 cell death, % at 20 µM | 0.63% of 360,000 active;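 active means compounds giving at least 50% protection of heart cells from peroxide-induced death in the single-dose screen, raw or plate-pattern-corrected value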
PfGluPho inh – PfG6PD (Plasmodium falciparum) enzyme inhibition | PfGluPho enzyme, NADPH resazurin-diaphorase fluorescence | inhibition, % at 20 µM | 0.78% of 350,000 active;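 active means inhibition reaching at least a set limit at 20 µM in the primary screen, cut at about 59% in these data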
NadD inh – NadD (S. aureus) enzyme inhibition. purified NadD enzyme, colorimetric absorbance read-out. inhibition, % at 20 µM. 0.78% of 360,000 active. AID 602399; in the data active means inhibition above about 26%
A3G deaminase – blocks human APOBEC3G single-stranded DNA deamination; Q9HC16; recombinant A3G, ssDNA deamination FAM/TAMRA fluorescence; AID 493012; inhibition, % at 20 µM; 0.28% of 330,000 active;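 active means inhibition of at least 40% at 20 µM, with no more than 30% in the related APOBEC3A deaminase screen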
Target sequence (Q9HC16 whole entry, looked up): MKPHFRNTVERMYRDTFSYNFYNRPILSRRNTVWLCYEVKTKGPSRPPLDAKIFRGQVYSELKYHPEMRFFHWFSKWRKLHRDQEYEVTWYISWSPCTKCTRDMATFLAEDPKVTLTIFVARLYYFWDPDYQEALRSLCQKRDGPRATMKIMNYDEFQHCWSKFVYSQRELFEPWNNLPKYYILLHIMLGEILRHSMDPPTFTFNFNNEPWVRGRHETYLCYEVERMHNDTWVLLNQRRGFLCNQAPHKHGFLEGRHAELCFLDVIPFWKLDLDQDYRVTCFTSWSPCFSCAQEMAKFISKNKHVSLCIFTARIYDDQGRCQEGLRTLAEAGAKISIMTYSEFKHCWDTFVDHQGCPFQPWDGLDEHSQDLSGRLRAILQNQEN
H9c2 TAG inh – reduces triacylglycerol accumulation in H9c2 cells; 0.66% of 230,000 active; Nile Red lipid (TAG) fluorescence; cells loaded with 200 µM oleic acid; inhibition, % at 12.5 µM;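 active means pattern-corrected inhibition of lipid staining of at least 50% with the nuclear-stain viability signal not falling by more than 50%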
A3A conf – confirmation of human APOBEC3A DNA deaminase inhibitors | recombinant A3A, ssDNA deaminase UDG fluorescence assay | shares compounds with A3A deaminase | AID 493151 | 63% of 1,400 active | inhibition, % at 20 µM;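 active means inhibition reaching a set limit, 80% of the first screen's cutoff, at 20 µM in any replicate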
UDG A3A counter – counter-screen for APOBEC3A inhibitors: UDG | inhibition, % at 20 µM | UDG counterscreen, FAM/TAMRA uracil oligo fluorescence | shares compounds with A3A deaminase | AID 504714 | 1,000 tested, under 10 active; call rule not given here
Hits are given with their value; 0 = inactive; - = not tested or not shown.

SMILES	A3A deaminase	Cardio protect	PfGluPho inh	NadD inh	A3G deaminase	H9c2 TAG inh	A3A conf	UDG A3A counter
CC[n+]1c(C)sc2c(C)cc(C)cc21	0	0	0	0	0	0	-	-
CC(C)c1ccc(N(CC(=O)NN=C2CCN(C)CC2)S(=O)(=O)c2ccccc2)cc1	65	0	0	0	0	0	0	0
Cc1ccc(NC(=O)c2cc(S(=O)(=O)N3CCOCC3)ccc2F)c(C)c1	0	0	0	0	0	-	-	-
O=C(Nc1sc2c(c1C(=O)NCCO)CCCC2)c1ccco1	0	0	0	0	0	-	-	-
C=C(C)COc1ccc(-c2ncnc(C(F)(F)F)c2-c2ccccc2)c(O)c1	0	0	0	0	0	-	-	-
O=C(Nc1ccc(F)cc1F)c1noc2c1CCC2	49.8	0	0	0	0	-	32.9	-
CCN1CCN(c2ccc(NC(=O)c3ccc4c(c3)OCCO4)cc2C)CC1	74.3	0	0	0	0	0	73.5	0
Cc1ccc(C)c(NC(=O)CSc2ncnc3nc[nH]c23)c1	47	0	0	0	0	-	31	0
Cn1nc(C(=O)Nc2cc(Cl)ccc2N2CCCC2)c2ccccc2c1=O	0	0	0	0	0	0	-	-
COc1ccc(/C(C)=N/Nc2nc3ccccc3n3cnnc23)cc1OC	0	-	0	-	0	-	-	-
COc1ccc(CN(C)C(=O)CCCNC(=O)c2ccc(Cl)cc2)cc1	46	0	0	0	0	-	0	-
O=C(Nc1nc(-c2ccco2)c(-c2ccco2)s1)C1CC(=O)N(c2ccc3c(c2)OCCO3)C1 (stereo not drawn)	49.2	0	0	71.6	0	0	36.7	0
C[N+]1(CN2C(=O)C3C4C=CC(C4)C3C2=O)CCCCC1 (stereo not drawn)	68	0	0	0	0	0	68	0
O=C(N=Nc1c(O)[nH]c2ccc(Br)cc12)c1ccco1	-	0	0	0	-	0	-	-
Cc1ccc2c(CC(=O)OCc3cc(=O)n4c(n3)sc3ccccc34)coc2c1	44	0	0	0	0	0	0	-
O=C(Nc1nnc(SCc2c(Cl)cccc2Cl)s1)C1CC(=O)N(c2ccc3c(c2)OCCO3)C1 (stereo not drawn)	64.2	0	0	0	0	0	0	-
COCCCNC(=O)c1ccccc1N(Cc1ccccc1)S(=O)(=O)c1ccccc1	54.6	0	0	0	0	-	0	-
O=C(Nc1ccc2ncccc2c1)c1ccccc1Cl	46	0	0	0	0	-	75	0
CN(Cc1ccccc1)C1=CC(=[N+]2CCCC2)CC(C)(C)C1	57.1	0	0	0	0	0	69.7	0
O=C(CCN1C(=O)/C(=C\C=C\c2ccccc2)SC1=S)Nc1ccc(C(=O)O)cc1	0	0	0	0	0	0	-	-
C=CCN=C1N[C@@H](c2ccccc2)C(C(=O)OC)=C(C)N1CCOC	51.1	0	0	0	0	0	70.7	0
COCCN1C(=NCCCOC(C)C)N[C@@H](c2ccccc2)C(C(=O)OC)=C1C	62.4	0	0	0	0	0	67.0	0
C=CCOc1c(Cl)cc(CNc2ccc(C)c(Cl)c2)cc1OC	0	-	-	-	0	-	-	-
O=C(N/N=C/c1ccc2c(c1)OCO2)C1CC1	0	0	0	0	0	0	-	-
Cn1c(C(=O)N2CCN(c3ccc(Cl)cc3)CC2)cc2c(=O)[nH]c3ccccc3c21	0	0	0	0	0	0	-	-
SMILES	A3A deaminase	Cardio protect	PfGluPho inh	NadD inh	A3G deaminase	H9c2 TAG inh	A3A conf	UDG A3A counter
COc1cccc(OC)c1C(=O)NC(=S)Nc1cc(-c2nc3ccccc3[nH]2)ccc1Cl	0	0	0	0	0	0	-	-
CC1CCCN(C(=O)COC(=O)Cn2cnc3ccccc32)C1 (stereo not drawn)	0	0	0	0	0	0	-	-
O=C(Cn1c2[n+](c3ccc(C(F)(F)F)cc31)CCCCC2)Nc1ccccc1	59.7	0	0	0	0	0	62.4	0
COc1ccc(Cl)cc1C(=O)NCCN1CCOCC1	0	0	0	0	0	0	-	-
COc1ccc(-c2cc(C(=O)NNC(=O)c3csc(N4CCOCC4)n3)c3ccccc3n2)cc1OC	0	0	0	0	0	0	-	-
Nc1ccc(Nc2ccccc2)c(S(=O)(=O)O)c1	66.6	0	0	0	0	0	56.8	0
Cc1cccc(NC(=O)CSCC(=O)Nc2cc(S(=O)(=O)N3CCOCC3)ccc2N2CCCC2)c1	96	0	0	0	0	0	0	0
O=C(CN1C(=O)S/C(=C\c2ccc(-c3cc(C(=O)O)ccc3Cl)o2)C1=O)Nc1ccc2c(c1)OCO2	49.7	0	-	53.4	0	0	0	0
Cc1ccn(CCC(=O)N2CCc3ccccc32)n1	90.9	0	0	0	0	-	0	0
CN1CCN(c2ccc(Cl)cc2NC(=O)CC2OC(=O)c3ccccc32)CC1 (stereo not drawn)	96	0	0	0	0	0	69	0
CCN1C(=NCCOC)N[C@@H](c2cccc(F)c2)C(C(=O)OC)=C1C	58.9	0	0	0	0	0	70.7	0
Cc1ccc(Sc2nc([N+](=O)[O-])nn2C)cc1	0	0	0	0	0	0	-	-
CCCc1cc(=O)oc2c3c(c4c(c12)OC(C)(C)C=C4)OC(C)C(C)C3O (stereo not drawn)	0	0	0	0	0	-	-	-
COc1ccc(C(=O)NCC(=O)OCCCOC(=O)CNC(=O)c2ccc(OC)c(OC)c2)cc1OC	41.7	0	0	0	0	0	0	-
C#CCNCCS(=O)(=O)N(Cc1ccc(Br)cc1)[C@@H](C)C(=O)O	0	0	0	0	0	0	-	-
CC[n+]1cc(-c2ccccc2)nc(N2CCOCC2)n1	50.8	0	0	0	0	-	66.7	-
C[C@H](NC(=O)c1ccccc1Cl)C(=O)NCc1cccs1	59.3	0	0	0	0	0	0	-
COc1ccc2c(c1)C(O)C(CO)C(C(=O)O)C2 (stereo not drawn)	-	0	0	0	-	0	-	-
CC1(C)CC(N2CCN(c3ccccc3)CC2)=CC(=[N+]2CCCC2)C1	44.1	0	0	0	0	-	66.0	0
O=C(CCCSc1nnnn1-c1cccc2ccccc12)c1ccc(F)cc1	0	0	0	0	0	0	-	-
COc1ccc(N(CC(=O)NCCSc2ccc(C)cc2)S(=O)(=O)c2ccccc2)c(OC)c1	54	0	0	0	0	-	40	0
CCN1C(=NCCN2CCOCC2)N[C@@H](c2ccccc2)C(C(=O)OC)=C1C	48.6	0	0	0	0	0	51.7	0
C#CCOCCOCCOCCNc1nc(N2CCN(C(=O)[C@H]([C@@H](C)CC)n3cc([C@@H](N)CC(C)C)nn3)CC2)nc(N2CCN(C(=O)[C@H](Cc3cc4ccccc4[nH]3)n3cc([C@@H](N)Cc4ccc(O)cc4)nn3)CC2)n1	0	-	0	-	0	-	-	-

Screening data (PubChem BioAssay)
